HCV inhibitor = qHTS Assay for Inhibitors of Hepatitis C Virus (HCV); Huh7.5.1 HCVcc-Cre infection, luciferase reporter, 44 h; Potency, µM (top dose mostly 41.8 µM), without a hit: top-dose activity change, negative = inhibition, hits mostly inhibitors; actives 3.4% (n = 340,000); AID 651820, 2012; also: potency is read from the fitted curve at half-maximal effect; % is scaled to controls: 0 for no effect and ±100 for the full control effect
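Infectious HCV cell culture screen: compound-treated cells (1,000/well, pre-plated 4 h) are infected with HCVcc-Cre at roughly 0.5 moi and grown 44 h. Infection is quantified by luciferase signal after 15 min substrate incubation at room temperature.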
SARS PLP yeast = qHTS of Yeast-based Assay for SARS-CoV PLP; actives 0.19% (n = 330,000); Potency, µM (series often up to 32.9 µM), inactives show at the highest dose activity, positive = growth rescue, usual class: activators; S. cerevisiae expressing SARS-CoV PLpro, growth rescue; calls by dose curve; also: potency is read from the fitted curve at half-maximal effect; 0% is about no effect; nearly all actives have a fitted effect of over 55% in size
HCMV antiviral = qHTS Assay for inhibitors of the human cytomegalovirus (HCMV); HFF cells, HCMV-luciferase reporter, 72 h; hits give low values; activity change, negative = inhibition, % at 57.5 µM; actives 4.5% (n = 410,000); AID 1259415, 2018; in the data active = activity change below about -60%; inconclusive = no clear call, values can overlap the other calls; inactive = above about -39%; also: % is scaled to controls: 0 for no effect and ±100 for the full control effect
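Human foreskin fibroblasts infected with luciferase-reporter HCMV at MOI 1 PFU/cell, compounds at two doses. Luciferase measured 72 h post infection; normalized to buffer-only basal and Salinomycin (10uM) controls.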
Sm TGR inh = qHTS Assay for the Inhibitors of Schistosoma Mansoni Peroxiredoxins; purified TGR, DTNB reduction, TNB absorbance 405 nm; Potency, µM (series often up to 114 µM), without a hit: at the highest dose activity change, negative = inhibition, actives largely listed as inhibitors; actives 3% (n = 360,000); AID 485364, 2010; also: potency is read from the fitted curve at half-maximal effect; % is scaled to controls: 0 for no effect and ±100 for the full control effect; nearly all actives have a fitted effect of over 60% in size
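First, TGR (20 nM dispensed) and NADPH were mixed with compound. Second, a 15 min room-temperature incubation followed. Third, further NADPH and then DTNB were added to start the reaction. Finally, TNB absorbance was monitored kinetically.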
Pf growth 96h = Primary qHTS for delayed death inhibitors of the malarial parasite plastid, 96 hour incubation. P. falciparum luciferase reporter growth, 96 h. Potency, µM (doses to about 28.7 µM), for the others: top-dose activity change, negative = inhibition, actives largely listed as inhibitors. actives 6.9% (n = 320,000); also: potency is read from the fitted curve at half-maximal effect; % is scaled to controls: 0 for no effect and ±100 for the full control effect
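Delayed-death screen, second-generation endpoint: infected erythrocytes, 2% hematocrit, 0.05% parasitemia final; 96 hours at 37 C, 5% CO2; luciferase detection reagent; luminescence decrease equals reduced growth.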
Pf growth 48h = Primary qHTS for delayed death inhibitors of the malarial parasite plastid, 48 hour incubation; P. falciparum luciferase growth in erythrocytes, 48 h; Potency, µM (titrated, usually from 28.7 µM), without a hit: at the top dose activity change, negative = inhibition, hits mostly inhibitors; actives 5.9% (n = 310,000); AID 504832, 2011; also: potency is read from the fitted curve at half-maximal effect; % is scaled to controls: 0 for no effect and ±100 for the full control effect
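Luciferase-expressing parasites in RBCs, 2% Hct / 0.1% parasitemia final; RPMI 1640 + 0.5% Albumax; 37 C, 5% CO2, one generation; luminescence read-out, lower signal = inhibition.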
Starred values were filed as active, the others as inactive; ? = inconclusive; / = no result given; [ ] = remark or other dose. An excerpt weighted towards active compounds, which were near 15% of everything screened. Unless noted, calls follow the shape of the dose curve; as a rule, active = well fitted curve in the direction sought with a large enough effect; inconclusive = small, poorly fitted or top-dose-only effect, or another doubt; inactive = no such curve, though single readings can be large; an effect the other way counts as inactive or inconclusive.

SMILES	HCV inhibitor	SARS PLP yeast	HCMV antiviral	Sm TGR inh	Pf growth 96h	Pf growth 48h
COc1ccc(C2C(C(C)=O)=C(C)Nc3ncnn32)cc1[N+](=O)[O-] (centres undefined)	5%	1%	0	-9%	4.1µM*	-21%[0.00184 µM]
COc1ccc(NC(=O)CSc2nnc(-c3cccs3)n2N)cc1S(N)(=O)=O	0%	-1%	-33	/	/	/
CCOC(=O)c1cccc(NC(=O)c2cnc3sc(N4CCOCC4)nn3c2=O)c1	/	/	-6	13%	/	/
OC(COc1ccc2c(c1)CCC2)Cn1cnc2ccccc21 (centres undefined)	?	-4%	-32	2%	29%	10µM*
CCCC12CN3CC(CCC)(CN(C1)C3c1ccccn1)C2=O (centres undefined)	7%	1%	32	0%	/	9.3µM*
CCC(C)Sc1cccc(-c2nc3cnccn3c2NC2CCCCC2)c1 (centres undefined)	?	-5%	40	/	/	/
CCN(C(=O)c1ccc2c(=O)n3c(nc2c1)CCCCC3)c1cc(C)ccc1C	/	/	-6	12%	/	/
CCC(C)NC(=O)c1ccc(Cl)c(S(=O)(=O)Nc2ccccc2N2CCOCC2)c1 (centres undefined)	5%	10%	-17	0%	?	?
CCn1c(N2CCN(CC(=O)c3c(C)n(C)c4ccc(OC)cc34)CC2)nc2c1c(=O)[nH]c(=O)n2C	?	-1%	9	?	10µM*	?
COCCCNC(=O)c1ccc(Cn2c(=O)c3ccccc3n(CC(N)=O)c2=O)cc1	/	/	9	-2%	/	/
O=C(COC(=O)c1ccc([N+](=O)[O-])cc1Cl)Nc1cccnc1Cl	-4%	0%	13	-8%	34%	8%
Cc1ccc(-c2nc(CS(=O)CC(=O)NC3CCCCC3)c(C)o2)cc1 (centres undefined)	1%	9%	16	13µM*	?	-13%
Cc1ccc(S(=O)(=O)N(C)c2ccc(C(=O)Nc3cccnc3)cc2)cc1	5%	0%	-11	-10%	10µM*	-18%
Cc1nn(-c2cc(N3CCCCC3)ccc2[N+](=O)[O-])c(=O)c2ccccc12	?	7%	-26	-22%	-18%	?
CCN1C(=O)/C(=C/c2ccc3c(c2)CCN3CCCCl)C(=O)NC1=S	9%	-11%	-33	8.9µM*	0%	-1%
O=S(=O)(NC1CCSc2ccccc21)c1ccc(Cl)nc1 (centres undefined)	-1%	-3%	11	-12%	-29%	-4%
COc1ccc(C=C2C(=O)c3ccccc3C2=O)cc1O	4%	-3%	-31	-28%	12µM*	2%
COC(=O)CN1C(=O)C(O)(CC(=O)c2ccc(Br)cc2)c2ccccc21 (centres undefined)	14%	2%	-62*	-16%	2%	/
CCCCCCNC(=O)C(C(=O)OCC)C1CCCCC1 (centres undefined)	10%	1%	-7	0%	7%[5.75 µM]	-8%
CC(C)CCN(C(=O)Nc1ccccc1)C(C)c1cccs1 (centres undefined)	-12%	-5%	?	0%	/	?
O=[N+]([O-])c1cc([N+](=O)[O-])c2nonc2c1Nc1ccc(O)cc1	17%	11%	-21	32µM*	-2%	?
CC(=O)O[C@@]12CO[C@@H]1C[C@H](O)[C@@]1(C)C(=O)[C@H](O)C3=C(C)[C@@H](OC(=O)[C@H](O)[C@@H](NC(=O)c4ccccc4)c4ccccc4)C[C@@](O)([C@@H](OC(=O)c4ccccc4)C12)C3(C)C (some centres undefined)	-6%	-2%	?	-11%	0.074µM*	0.074µM*
COc1ccc(-c2cc(C)no2)cc1S(=O)(=O)N1CCN(c2cccc(C)c2)C(C)C1 (centres undefined)	10µM*	-2%	-74*	-13%	?	?
COc1ccccc1N1CCN(C(=O)CCc2nnc3ccc(N4CCCC4)nn23)CC1	-5%	-2%	-11	1%	?	-4%
O=C1/C(=C/c2cccc([N+](=O)[O-])c2)CCc2ccccc21	3%	-95%	-9	4%	?	34%
SMILES	HCV inhibitor	SARS PLP yeast	HCMV antiviral	Sm TGR inh	Pf growth 96h	Pf growth 48h
CN1CCN(C2=C(Cl)C(=O)N(CCc3ccccc3)C2=O)CC1	?	5%	-68*	?	-92%	52%
CCOc1cc(S(=O)(=O)n2cc(-c3ccc(F)cc3)c(N)n2)cc(OCC)c1OCC	6.3µM*	-3%	19	-1%	/	8.3µM*
CC(=O)Nc1ccc(S(=O)(=O)c2cc(O)ccc2O)cc1	18%	-7%	-6	6.3µM*	?	-2%
O=C(Cc1ccccc1F)Nc1cc(S(=O)(=O)N2CCCCC2)ccc1N1CCOCC1	/	/	12	/	/	/
COCCn1c(CNC(=O)c2ccc(C)cc2)nc2cccnc21	/	/	-12	0%	/	/
CC(C)Cc1nnc(NC(=O)CCC(=O)N2CCN(c3ccccc3F)CC2)s1	5%	-8%	?	-9%	0%	13%
Cc1noc(C)c1NC(=O)N(C)C[C@H]1OCc2cn(nn2)CCCC(=O)N([C@H](C)CO)C[C@@H]1C	/	/	-7	/	/	/
COc1cccc(NS(=O)(=O)NC(=O)c2c[nH]c3ccccc23)c1	-1%	2%	-25	0%	72%	12µM*
CC1CCN(c2ccc3nnc(CCC(=O)N4CCN(c5ccc(F)cc5)CC4)n3n2)CC1	?	?	?	-1%	-17%	5.2µM*
COc1cccc(COC(=O)c2ccc3c(=O)n4c(nc3c2)CCC4)c1OC	-8%	-2%	-9	3%	?	13µM*
O=C(CN1CCN(c2ccccc2)CC1)N1N=CCC1c1ccccc1 (centres undefined)	?	7%	-7	2%	?	29%
CC(=O)Nc1ccc(NC(=O)CN(c2ccc(F)cc2)S(=O)(=O)c2ccc3c(c2)OCCO3)cc1	5%	3%	9	-13%	8.3µM*	/
O=C(Nc1cc(Br)c(O)c(Br)c1)c1cccc(NC(=O)c2ccco2)c1	2%	3%	26	?	7.4µM*	?
CCOC(=O)c1c(C)n(C)c2ccc(OCC(N)=O)cc12	-17%	-1%	?	2%	10µM*	3%
CCCN1CCN(CC(O)COC(c2ccc(OC)cc2)c2ccc(OC)cc2)CC1 (centres undefined)	-13%	-1%	-26	8%	26%	-24%
COc1ccc2c(c1)c1nnc(SCC(=O)NC3CC3)nc1n2C	16%	5%	18	-3%	-8%	-18%
O=C(O)c1cccc(N2C(=O)/C(=C/c3ccc(SCc4ccc(Cl)cc4)o3)SC2=S)c1	7%	1%	?	13µM*	-4%	?
FC(F)(F)c1ccnc(Sc2n[nH]c(C(F)(F)F)n2)c1	2%	-3%	2	8%	?	1%
Cc1ccc(-c2csc(C(O)c3ccc(F)c(F)c3)n2)cc1C (centres undefined)	/	/	-36	/	/	/
CC(C)NC(=O)C1CCCN(S(=O)(=O)c2ccc3c(ccn3C)c2)C1 (centres undefined)	/	/	11	-15%	/	/
Cc1ccc(-c2cc(C(=O)NCc3ccccc3Cl)c3ccccc3n2)cc1C	/	/	9	8%	/	/

High-throughput results from PubChem.
